PrP UTR inh: suppresses PrP 5' UTR mRNA reporter expression; cell-based PrP 5' UTR mRNA reporter, plate reader; inhibition, % (concentration not given with the values); 340,000 tested, 0.35% active; in the data active means inhibition above about 52%; further: 0 = median of the neutral control wells
TcdB GH inh: TcdB glycohydrolase inhibition; TcdB glycohydrolase enzymatic assay, plate reader; inhibition, % at 9.99 µM; 350,000 tested, 0.24% active; AID 652162; in the data active means inhibition above about 10%
PfHsp40 rescue: rescue of PfHsp40-mediated yeast toxicity; S. cerevisiae expressing PfHsp40, growth rescue, ATP luminescence; growth rescue, % at 12.5 µM; 340,000 tested, 0.68% active; in the data active means growth rescue above about 28%, passing the limit was not always enough; inconclusive means no clear call, values can overlap the other calls;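 further: yeast W303a lacking pdr1 and pdr3 grown in galactose medium; growth measured after three days at 30 °C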
FadD28 binding: blocks FadD28 binding to the bisubstrate probe; fluorescence polarization; inhibition, % at 12.5 µM; 360,000 tested, 0.22% active; in the data active means inhibition above about 8.5%, passing the limit was not always enough; inconclusive means no clear call, values can overlap the other calls
Mtb BioA inh: inhibitors of Mycobacterium tuberculosis BioA enzyme. inhibition, % at 9.99 µM. 360,000 tested, 0.096% active. purified M. tuberculosis BioA enzyme, plate reader. AID 602481; in the data active means inhibition above about 40%; inconclusive means no clear call, values can overlap the other calls
Starred values were filed as active, the others as inactive; ? = inconclusive; · = no result shown; ! = a repeat was not active. This is a sample that favours compounds with a hit; in the whole collection about 1.1% have one here.

SMILES	PrP UTR inh	TcdB GH inh	PfHsp40 rescue	FadD28 binding	Mtb BioA inh
N/C(=N\OC(=O)c1cccc2ccccc12)c1ccccn1	-61	1	-1	-3	-2
O=C(c1ccccc1F)N1CCN(c2cccc(C(F)(F)F)c2)CC1	-20	·	121*	1	2
C[C@H](CO)N1C[C@H](C)[C@H](CN(C)C(=O)CCC(F)(F)F)OCCCC[C@H](C)Oc2ccc(NS(=O)(=O)c3ccccc3)cc2C1=O	·	0	·	·	1
O=C(O)c1cc(-c2ccc(/C=N/Nc3ccc([N+](=O)[O-])cn3)o2)ccc1Cl	-28	1	1	1	·
O=C(OCC(=O)N1CCN(C(=O)c2ccco2)CC1)c1ccccc1OCc1ccccc1	2	·	1	0	5
O=C(NCCO)c1ccc2nc(-c3ccco3)c(-c3ccco3)nc2c1	-13	·	0	13*	1
CCOc1ccccc1/C=N/NC(=O)c1cccc(S(=O)(=O)N(CC)CC)c1	3	3	0	0	-1
Cc1nc2ccc(NC(=O)Cc3ccc4c(c3)OCCO4)cc2s1	6	·	769*	-1	·
COc1ccc(NC(=O)Nc2ccc3c(c2)C(=O)N([C@H](C)CO)C[C@@H](C)[C@H](CN(C)Cc2ccc(C(F)(F)F)cc2)OCCCC[C@@H](C)O3)cc1	·	0	·	·	-2
O=C(O)c1cc(N/N=C/C(Cl)=C/c2ccccc2)ccc1Cl	-55	0	6	19*	2
COc1ccc(CN(C)C(=O)COC(=O)c2ccc(-c3ccccc3)cc2)c(OC)c1OC	-19	1	68*	-3	0
C[C@H](CO)N1C[C@H](C)[C@H](CN(C)Cc2ccncc2)OCCCC[C@H](C)Oc2ccc(NS(=O)(=O)c3ccc(F)cc3)cc2C1=O	·	1	·	·	0
COc1cc(-c2noc(C)c2-c2ccc3[nH]ccc3c2)cc(OC)c1OC	-17	·	2	-12	-1
CC1CCCCC1NC(=O)/C(C#N)=C/c1ccccc1F (centres undefined)	-11	0	111*	-3	-1
CNC[C@H]1OCCCC[C@@H](C)Oc2ccc(NC(=O)Nc3ccc(F)cc3)cc2C(=O)N([C@H](C)CO)C[C@H]1C	·	0	·	·	5
CCC1=NN(C(=O)c2ccccc2O)C(O)(c2ccccc2)C1 (centres undefined)	2	0	83*	-1	1
Cc1ccc(S(=O)(=O)N2C[C@H](O)COC[C@@H]3O[C@@H](CC(=O)NCc4ccc(Cl)c(Cl)c4)CC[C@H]32)cc1	·	0	·	·	1
Cc1ccc(C(=O)N2CCN3C(=O)c4ccccc4C23c2ccccc2)cc1 (centres undefined)	-13	-1	-1	1	·
CN(C)CC(=O)N1CC[C@@H]2[C@H]1c1cc(-c3ccccc3)ccc1N(C)[C@H]2CO	·	12*	·	·	10
CC(C)C#Cc1cnc2c(c1)C(=O)N([C@H](C)CO)C[C@@H](C)[C@H](CN(C)Cc1ccc3c(c1)OCO3)O2	·	-1	·	·	-1
COC(=O)C[C@@H]1CC[C@@H]2[C@H](COC[C@H](O)CN2C(=O)Nc2ccccc2OC)O1	·	13*	·	·	3
Cc1ccc(S(=O)(=O)Nc2cccc3c2O[C@@H](CN(C)S(=O)(=O)c2ccccc2)[C@@H](C)CN([C@H](C)CO)C3=O)cc1	·	·	·	·	1
CC(Sc1nc(N)cc(=O)[nH]1)C(=O)NCC(=O)Nc1ccc(F)c(F)c1F (centres undefined)	1	11*	1	-1	-2
CCN1/C(=C2\OC(=S)N(C)C2=O)C=Cc2ccccc21	22	11*	0	2	-2
C[C@H]1CN([C@@H](C)CO)C(=O)c2cc(C3=CCCC3)cnc2O[C@@H]1CN(C)C(=O)c1ccccn1	·	0	·	·	-1
SMILES	PrP UTR inh	TcdB GH inh	PfHsp40 rescue	FadD28 binding	Mtb BioA inh
O=C(CCN1C(=O)/C(=C\c2ccco2)SC1=S)Nc1ccc(C(=O)O)c(O)c1	8	-1	-1	15*	0
OC(Cn1cncn1)(Cn1cncn1)c1ccc(F)cc1F	-2	1	179*	1	-1
CCc1ccccc1NC(=S)N(Cc1ccc(C(=O)O)cc1)Cc1ccc(OC)c(OC)c1	-9	13*	1	-1	0
O=C(NC1CCS(=O)(=O)C1)c1ccc2c(c1)OCO2 (centres undefined)	-30	-1	44*	-3	0
O=C(NCc1ccco1)C1OCCc2ccccc21 (centres undefined)	-20	·	0	0	2
O=CC1=C(c2ccccc2)Oc2ccccc2O1	-10	-1	495*	0	-2
O=C(c1ccco1)N1CCN(C(=O)c2ccccc2OCc2ccc(Cl)cc2)CC1	-15	1	253*	-3	3
Nc1c(S(=O)(=O)O)cc(NC(=O)c2ccccc2)c2c1C(=O)c1ccccc1C2=O	2	2	0	26*	-1
Cc1noc(C)c1NC(=O)N(C)C[C@H]1Oc2cc(C#CCC3CCCC3)ccc2S(=O)(=O)N([C@H](C)CO)C[C@H]1C	·	0	·	·	1
O=Nc1c(O)n(Cc2ccccc2)c2ccccc12	-7	1	-1	-3	3
Nc1ccc(N=Nc2ccccc2)c(N)n1	-38	0	6	1	2
COc1ccccc1Oc1c(C)oc2cc(OC(=O)N(C)C)ccc2c1=O	-12	-1	93*	·	1
CC(C)NC(=O)Nc1ccc2c(c1)C(=O)N([C@H](C)CO)C[C@H](C)[C@@H](CN(C)C(=O)Nc1ccc3c(c1)OCO3)OCCCC[C@@H](C)O2	·	1	·	·	1
CN=c1scc(-c2ccccc2F)n1/N=C/c1ccc(O)c(O)c1O	40	-6	30*	9.1*	-2
CC(C)NC(=O)N(C)C[C@@H]1OCc2ccccc2-c2ccccc2C(=O)N([C@@H](C)CO)C[C@H]1C	·	1	·	·	0
COc1ccc(CN2CCC(C(=O)Nc3ccc(Oc4cccnc4)cc3)CC2)cc1	-17	6	0	16*	0
CC(C)NC(=O)Nc1ccc2c(c1)C(=O)N([C@H](C)CO)C[C@H](C)[C@@H](CN(C)C(=O)C1CCCCC1)OCCCC[C@H](C)O2	·	0	·	·	0
O=C(NNC(=O)c1cccc2ccccc12)c1cccc(F)c1	-22	11*	-2	-3	0
O=C(N/N=C/c1cc(Cl)cc([N+](=O)[O-])c1O)c1ccccc1NS(=O)(=O)c1cccs1	·	2	244*	2	4
C[C@@H]1CN([C@@H](C)CO)C(=O)c2cc(NC(=O)Nc3ccc(C(F)(F)F)cc3)ccc2O[C@@H]1CN(C)Cc1ccc(-c2ccccc2)cc1	·	2	·	·	1
CC(NC(=O)CN1C(=O)NC2(CCCC2)C1=O)c1ccc(Cl)cc1Cl (centres undefined)	-11	1	61*	0	·
Cc1cc(C)c(S(=O)(=O)N2CCN(c3ccccn3)CC2)c(C)c1	-20	0	53*	-5	1
Cc1onc(-c2ccccc2)c1C(=O)NCc1ccco1	-32	·	0	0	-1
Cc1cc(C(=O)Nc2cccc3c2O[C@H](CN(C)C(=O)Nc2ccc(C(F)(F)F)cc2)[C@H](C)CN([C@H](C)CO)C3=O)n(C)n1	·	1	·	·	1
Cc1ccc(S(=O)(=O)/N=C2/NC(=O)/C(=C\c3ccco3)S2)cc1	-23	·	2	12*	-2
COc1cc(/C=C/c2sc3ccccc3[n+]2CCCS(=O)(=O)[O-])ccc1O	-9	10*	0	-19	·
O=c1[nH]c(CSc2nnc(Cc3ccccc3)o2)nc2ccccc12	-5	19*	0	-1	-1
CCS(=O)(=O)NCC[C@@H]1CC[C@H](NC(=O)Nc2cc(Cl)cc(Cl)c2)[C@@H](CO)O1	·	-1	·	·	1
C[C@@H]1CN([C@H](C)CO)C(=O)c2cc(NC(=O)Nc3ccc(F)cc3)ccc2O[C@H]1CN(C)C(=O)Nc1ccc(C(F)(F)F)cc1	-20	·	47*	-5	-1

Source: PubChem
